Several values for one entry are separate records, joined by “and”; a condition that tells them apart may be missing. Equal values may be shown once. Activity calls are given as the source filed them.

One assay addresses Albumin (Bos taurus) (UniProt P02769). The experiment in a line: bovine serum albumin binders on microarray, profiling panel, artefact control for SMM control protein annotation, biochemical, small-molecule microarray, Alexa647 label, 635/667 nm fluorescence (AID 1118).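 Further: score merges 667 nm emission intensity and signal-to-noise per printed compound spot.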 The following applies: BSA-A647 binding, fluorescence 635 nm, higher = more signal.
Assay [1] in a line: small-molecule microarray binders of probe aXIP, primary screen, biochemical, NeuroSMM set, 635/667 nm fluorescence (AID 1119).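 Further: probe is the protein aXip251-270 applied at 1 µg/mL to compound-printed slides; binding of probe to printed compounds measured as 667 nm fluorescence plus signal to noise.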 To be noted: higher = more signal, called active from +8 up or from −8 down.
The nature of assay [2]: small-molecule binders of probe aNOTCH3, primary screen, biochemical, small-molecule microarray, 635/667 nm fluorescence (AID 1120).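 Further: probe is a biotin-tagged antibody raised against NOTCH3 rather than NOTCH3 protein; score merges spot fluorescence near 667 nm with spot signal to noise.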 To be noted: higher = more signal.
Assay [3] in a line: small-molecule binders of probe aNOTCH2, primary screen, biochemical, small-molecule microarray, 635/667 nm fluorescence (AID 1121).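 Further: score merges feature fluorescence read at 667 nm with its signal to noise.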 The following applies: higher = more signal.
Assay [4] has as its target Carbonic anhydrase 2 (Homo sapiens) (UniProt P00918). The experiment in a line: CAII small-molecule binders, profiling panel, biochemical, small-molecule microarray, Alexa647-labelled CAII (AID 1122). To be noted: CAII-A647 binding fluorescence, higher = more signal.
The nature of assay [5]: COS7 lysate on small-molecule microarray, probe aHis, 635 nm (AID 1123).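 Further: z-score combines 667nm fluorescence intensity with signal-to-noise per printed compound spot.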 The following applies: COS7 cell lysate, fluorescence, higher = more signal.
A short description of assay [6]: compound binding in COS7 lysate, probe aLAP1, primary screen, cell lysate, small-molecule microarray (AID 1124).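 Further: lysate comes from COS7 cells expressing LAP1 and is applied at 0.3 µg/mL; score merges spot fluorescence near 667 nm with signal-to-noise over triplicate slides.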 The following applies: probe aLAP1, fluorescence, higher = more signal.
A further assay relates to Sam68 (KHDRBS1). The experiment in a line: Sam68 small-molecule binders, primary screen, biochemical, small-molecule microarray, 635 nm fluorescence (AID 1125).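 Further: score merges 667 nm channel intensity with signal to noise over triplicate slides.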 To be noted: small-molecule microarray binding, higher = more signal.
Assay [7] relates to Chordin-like protein 2 (CHRDL2). The experiment in a line: CHRDL2 small-molecule binders, primary screen, biochemical, small-molecule microarray, 635 nm fluorescence (AID 1126).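 Further: printed compound slides probed with Chrdl2 protein at 4 µg/mL for 1 h at 4 C; score merges 667 nm emission intensity with signal to noise over three replicate slides.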 To be noted: small-molecule microarray binding, fluorescence 635 nm; higher = more signal.
For assay [8], the target named is Concanavalin-A (Canavalia ensiformis) (UniProt P02866). The experiment in a line: ConA small-molecule binders, primary screen, artefact control for SMM control protein annotation, biochemical, small-molecule microarray, Alexa647 label, 635 nm (AID 1127).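 Further: z combines 667 nm emission intensity with signal-to-noise across three replicate slides.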 The following applies: ConA-A647 binding fluorescence, higher = more signal.
Chain of Concanavalin-A (Canavalia ensiformis) (P02866 whole entry, looked up): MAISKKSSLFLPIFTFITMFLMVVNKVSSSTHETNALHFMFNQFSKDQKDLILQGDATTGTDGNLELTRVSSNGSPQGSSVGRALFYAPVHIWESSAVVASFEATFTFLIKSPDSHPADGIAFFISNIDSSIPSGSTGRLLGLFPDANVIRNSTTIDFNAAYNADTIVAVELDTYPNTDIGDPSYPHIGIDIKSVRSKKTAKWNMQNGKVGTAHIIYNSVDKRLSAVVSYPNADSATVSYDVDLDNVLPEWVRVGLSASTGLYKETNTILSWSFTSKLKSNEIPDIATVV

Chain of Albumin (Bos taurus) (P02769 whole entry, looked up): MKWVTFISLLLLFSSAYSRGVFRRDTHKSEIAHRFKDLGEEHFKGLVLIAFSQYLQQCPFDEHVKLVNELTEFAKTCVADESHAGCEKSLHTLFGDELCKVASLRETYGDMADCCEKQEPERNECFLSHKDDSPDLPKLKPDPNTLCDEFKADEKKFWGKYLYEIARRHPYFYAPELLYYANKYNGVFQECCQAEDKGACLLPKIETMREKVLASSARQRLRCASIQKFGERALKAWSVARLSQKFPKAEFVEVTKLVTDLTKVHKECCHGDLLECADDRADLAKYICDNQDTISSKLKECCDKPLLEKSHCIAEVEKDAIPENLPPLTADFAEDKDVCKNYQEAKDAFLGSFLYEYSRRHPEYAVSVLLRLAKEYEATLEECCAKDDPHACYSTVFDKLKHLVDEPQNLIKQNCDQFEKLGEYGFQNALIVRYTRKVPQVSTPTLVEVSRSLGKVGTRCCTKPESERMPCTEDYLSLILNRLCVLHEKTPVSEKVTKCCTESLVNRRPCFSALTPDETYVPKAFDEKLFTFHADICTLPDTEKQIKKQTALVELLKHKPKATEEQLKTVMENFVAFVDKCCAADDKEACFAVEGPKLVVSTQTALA

`CO[C@@H]1COC(=O)CC=C[C@H](C)COC(=O)[C@H](C)NC(=O)CC=C[C@H]1C`: the composite z-score in the assay with Albumin (Bos taurus) is -1.02; in assay [2], -0.1; in assay [3] it was -0.164; in assay [4], -0.427; in assay [5], -0.448; in assay [6], -0.235. Besides, the composite z-score came to 0.548 in the assay on Sam68 (KHDRBS1), 1.06 in assay [7] and 0.161 in assay [8]. Also, the composite Z-score in [1] is 0.332 (inactive).

In the case of `COc1ccc(-c2ccc3c(n2)CCCN3CC(O)CN2CCCc3nc(-c4ccc(Br)cc4)ccc32)cc1` (stereo not given), the composite z-score with Albumin (Bos taurus) is 0.479 and 0.259; in assay [2], 0.448 and 0.392; in assay [3] it was -0.0125 and -0.0349; in assay [4], 0.491 and 0.44; in [5] it was -0.0214 and 0.91; in [6], 0.984 and 0.29. In addition, the composite z-score is 0.764 and 0.301 in the assay with Sam68 (KHDRBS1); 0.708 and 0.919 in assay [7]; 0.677 and 0.632 in [8]. Also, the composite Z-score in [1] is 1.48 (inactive) and 2.85 (inactive).

Regarding `COC(=O)C1=C(C)N(Cc2ccccc2)[C@]23O[C@](C(=O)OC)(C(=O)N2[C@@H]1c1ccccc1)[C@@H](c1ccccc1)[C@@H]3C(=O)c1ccccc1`, the composite z-score with Albumin (Bos taurus) was 0.711 and -0.334; in assay [2], -0.0111 and -0.0048; in [3], -0.119 and -0.0974; in [4], 0.179 and 0.178; in assay [5], 0.49 and 0.258; in assay [6] it was 0.315 and -0.144. In addition, the composite z-score was 0.661 and -0.776 in the assay with Sam68 (KHDRBS1); 0.189 and 0.843 in [7]; 0.675 and 0.142 in assay [8]. Also, in [1], the composite Z-score is -0.0461 (inactive) and 0.0162 (inactive).

Consider `CCCNC(=O)OC[C@H]1O[C@H](CCON=C(C)CCN2CCc3nc(-c4ccccc4)c(-c4ccccc4)cc3C2)C=C[C@@H]1Oc1ccc(OC)cc1`, for which the composite z-score with Albumin (Bos taurus) is 0.216; in assay [2], 0.0179; in [3], -0.108; in [4], -0.0398; in [5], 0.73; in assay [6], 0.354. In addition, the results for the composite z-score (in the assay with Sam68 (KHDRBS1); in assay [7]; in [8]) were 0.389, -0.273 and 0.472, respectively. Further, in assay [1], the composite Z-score is 0.126 (inactive).

Consider `C=CCN(Cc1ccccc1)C(=O)C1N(CCOCCO)C(=O)C2C(C(=O)O)C3C=CC21O3` (stereo not given), for which the composite z-score was -1.03 and 0.202 with Albumin (Bos taurus); -0.611 and -0.41 in [2]; -0.0984 and -0.183 in [3]; 0.903 and 0.881 in [4]; 1.33 and -1.28 in assay [5]; 1.24 and -0.375 in [6]. In addition, the composite z-score was -0.604 and -0.238 with Sam68 (KHDRBS1); -3.42 and -2.87 in [7]; -1.05 and -0.374 in assay [8]. In addition, in assay [1], the composite Z-score was -0.124 (inactive) and 0.217 (inactive).

For `C=CCN(Cc1ccccc1)C(=O)C1N(c2c(Cl)cccc2CO)C(=O)C2C(C(=O)O)C3C=CC21O3` (stereo not given), the composite z-score in the assay with Albumin (Bos taurus) is -1.52 and -0.682; in [2], -0.425 and -0.352; in assay [3], -0.168 and -0.261; in [4], -0.774 and 0.32; in assay [5] it was -0.908 and -0.629; in [6] it was -0.628 and -0.742. Besides, the composite z-score is -1.89 and -1.02 in the assay with Sam68 (KHDRBS1); -3.43 and -1.44 in assay [7]; -1.31 and -1.79 in assay [8]. Moreover, the composite Z-score in [1] was -0.874 (inactive) and -0.317 (inactive).

Regarding `CCOC(=O)NN=C1C[C@@H](O)[C@@H](O)[C@@H]2[C@@H]3C(=O)N(Cc4ccccc4)C(=O)[C@@H]3CC[C@@H]12`, the composite z-score in the assay with Albumin (Bos taurus) was -0.0904; in [2], -0.166; in [3], -0.135; in assay [4], -0.0916; in assay [5], -0.381; in assay [6], 0.0195. Also, the values for the composite z-score (with Sam68 (KHDRBS1); in [7]; in [8]) were 0.254, 0.772 and 0.42, respectively. Also, the composite Z-score in assay [1] is 0.182 (inactive).

Turning to `COc1ccc(O[C@H]2C=C[C@@H](c3ccccc3)O[C@@H]2COC(=O)CCC(C)=NO[C@H](C)c2cn([C@H](CO)Cc3ccccc3)nn2)cc1`, the composite z-score with Albumin (Bos taurus) was 0.683 and 0.0567; in assay [2], 0.0886 and -0.295; in [3] it was -0.318 and -0.0611; in assay [4], -0.11 and -0.114; in [5], 0.167 and -0.0458; in assay [6], -0.226 and -0.0278. Moreover, the composite z-score was 0.492 and -0.005 in the assay on Sam68 (KHDRBS1); 0.0011 and 0.593 in [7]; -0.0163 and -0.0252 in [8]. Besides, in assay [1], the composite Z-score is 0.0335 (inactive) and 0.232 (inactive).

As to `C=CCN(CCCCC)C(=O)C1N(CCOCCO)C(=O)C2C(C(=O)O)C3C=CC21O3` (stereo not given), the composite z-score in the assay with Albumin (Bos taurus) was 0.92 and -1.47; in [2] it was -0.496 and -0.461; in assay [3] it was -0.195 and -0.189; in assay [4], 0.853 and 0.794; in assay [5], -0.568 and 0.294; in [6], -0.615 and 1.6. The composite z-score in the assay on Sam68 (KHDRBS1) was -3.26 and -1; in assay [7], -2.12 and -3.36; in assay [8], -1.88 and -1.67. Also, the composite Z-score in assay [1] was 2.54 (inactive) and -0.487 (inactive).
